This note sets out measurements from PubChem BioAssay AID894 (National Center for Advancing Translational Sciences (NCATS), 2007).

Structures are written as SMILES. Several values for one entry are separate records, joined by “and”; a condition that tells them apart may be missing. Equal entries are not always repeated. The whole screen tested about 150,000 compounds, of which about 6,500 (4.3%) were called active. Roughly 12% stayed inconclusive and do not appear here. Only a selection was taken, and actives are over-represented in it overall. Some compounds were tested as several samples or in several runs, with calls that do not always agree. Values without a mark were called inactive. The call rests on the fitted dose curve; in most records, active means well fitted inhibition curve with a large enough effect (not every such curve was filed as active); inconclusive means small, poorly fitted or top-dose-only effect, or another doubt; inactive means no such curve, though single readings can be large or run the other way.
On the % scale 0 is the no-effect control and ±100 the full control effect; potency means the concentration at half of the fitted maximal effect.

15-hydroxyprostaglandin dehydrogenase [NAD(+)] (Homo sapiens), sequence (P15428 whole entry, looked up): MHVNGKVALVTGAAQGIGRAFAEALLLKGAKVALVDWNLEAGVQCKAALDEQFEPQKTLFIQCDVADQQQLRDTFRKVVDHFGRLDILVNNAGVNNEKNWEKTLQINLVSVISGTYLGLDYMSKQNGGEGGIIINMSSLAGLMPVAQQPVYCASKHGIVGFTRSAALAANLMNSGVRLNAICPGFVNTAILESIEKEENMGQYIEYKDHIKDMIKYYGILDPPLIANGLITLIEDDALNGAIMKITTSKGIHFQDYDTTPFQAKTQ

This test addresses 15-hydroxyprostaglandin dehydrogenase [NAD(+)] (Homo sapiens) (UniProt P15428). As to the kind of experiment: qHTS Assay for Inhibitors of HPGD (15-Hydroxyprostaglandin Dehydrogenase). The note with it: purified HPGD, NADH fluorescence kinetic, PGE2 substrate; activity change, negative = inhibition: active compounds read low. The method, boiled down: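 20 nM HPGD preincubated 15 min at room temperature with compound in 50 mM Tris-HCl pH 8, 0.01% Tween 20. Started with 1 mM NAD+ and 30 uM prostaglandin E2; NADH fluorescence (360/450 nm) read 5 times over 30-s intervals, last minus first.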
In general terms: Quantitative high-throughput screening tests each substance at several concentrations.
For `Cn1c(=O)[nH]c(=O)c2c1nc(Br)n2CCCCSc1nc2ccccc2o1`, the Potency was 25.1 µM (active). In the case of `CCOc1ccc(NC(=O)CCC(=O)n2nc(C)cc2C)cc1`, the activity change, negative = inhibition is -8.1%. In the case of `Cc1sc2nc(CSCC(=O)Nc3c(Cl)cccc3Cl)[nH]c(=O)c2c1C`, the activity change, negative = inhibition was -14%.

For `Cc1cccc(-n2c(N)c(C(=O)N3CCN(C)CC3)sc2=S)c1`, the Potency was 10 µM (active). In the case of `COC(=O)C(NC(=O)c1ccc(OC)cc1)(Nc1ncc(S(=O)(=O)c2ccc([N+](=O)[O-])cc2)s1)C(F)(F)F` (centres undefined), the Potency was 15.8 µM (active). On to `CCN(C(=O)COC(=O)c1cc(NS(=O)(=O)c2ccc(Cl)c([N+](=O)[O-])c2)ccc1O)C1CCCCC1`, for which the activity change, negative = inhibition was -7.74%.

With `Cc1ccc(C(=O)/C=C/Nc2ccc(S(=O)(=O)Nc3onc(C)c3C)cc2)cc1`, the activity change, negative = inhibition is -26.4%. As to `N#Cc1ccccc1NC(=O)c1cccc(COc2ccc(Cl)cc2Cl)c1`, the activity change, negative = inhibition is -14.4%. `CCCCNC(=O)CSc1nc2ccc(NC(=O)CSc3nnc(N)s3)cc2s1`: the Potency is 5.01 µM (active). `O=C(CSC1CC(=O)N(CCc2ccccc2)C1=O)Nc1ccc(Cl)cc1` (centres undefined): the activity change, negative = inhibition is -11.7%. For the compound `Cc1cc(SCC(=O)c2ccccc2)nc(SCC(=O)c2ccccc2)n1`, the Potency is 28.2 µM (active). As to `O=c1nc2s/c(=C\c3ccco3)c(=O)n2nc1Cc1ccccc1`, the activity change, negative = inhibition is -22.5%.

Regarding `COC(=O)Cc1ccc(N(Cc2ccccc2F)S(=O)(=O)c2ccc(Br)cc2)cc1`, the activity change, negative = inhibition is -19.6%. With `O=C(Cc1cccs1)N/N=C/c1ccc(OCc2ccccc2)cc1`, the activity change, negative = inhibition is -20.3%. Still for that read-out and setting: for `CCOC(=O)c1c(NC(=O)C2CCN(S(=O)(=O)c3ccc(Cl)cc3)CC2)sc2c1CCCC2` the value was -27.2%; for `Cc1ccc(S(=O)(=O)N/N=C\c2cc3c(cc2[N+](=O)[O-])OCO3)cc1`, -28.1%; for `O=C(COC(=O)CCC(=O)c1cccs1)NCc1ccco1`, -9.26%.

For the compound `CN(c1ccccc1)S(=O)(=O)c1ccc(Cl)c(C(=O)NCCc2c[nH]c3ccccc23)c1`, the activity change, negative = inhibition is -0.557%.

In the case of `Cn1c(=O)c(Sc2ccc(Cl)cc2)c(O)c2ccccc21`, the activity change, negative = inhibition is -12.7%. For `Cn1ncc(Br)c1C(=O)NCc1cccs1`, the Potency was 15.8 µM (active). As for `Cc1ccnc(SCCn2c(Br)nc3c2c(=O)[nH]c(=O)n3C)n1`, the activity change, negative = inhibition was -9.47%.

Turning to `CC(=O)NC1C(Oc2ccc(C)cc2)OC2COC(c3ccco3)OC2C1O` (centres undefined), the activity change, negative = inhibition is 0.675%.

As to `CS(=O)(=O)Nc1cccc(C2=NN(S(=O)(=O)c3ccccc3)C(c3cccs3)C2)c1` (centres undefined), the activity change, negative = inhibition is -7.08%. `CC1(c2ccccc2)CC(C)(C)N(C(=O)c2cc([N+](=O)[O-])cc([N+](=O)[O-])c2)c2ccccc21` (centres undefined): the activity change, negative = inhibition is -4.13%. As to `COc1cc(/C=C2/C(=O)ON=C2C)ccc1OCc1ccccc1F`, the Potency was 1.58 µM (active).

On to `O=C(CSCc1c(F)cccc1Cl)NCC1CCCO1` (centres undefined), for which the Potency was 14.1 µM (active).

Take `O=C(NCc1ccco1)c1cc2sccc2n1Cc1ccc(F)cc1`: the Potency is 17.8 µM (active). On to `CCOC(=O)c1c(C)[nH]c(C)c1C(=O)CSc1nc(N)cc(N)n1`, for which the activity change, negative = inhibition was -1%. Regarding `COc1ccc(C(C(=O)NC2CCCCC2)N(C(=O)CCl)c2ccccc2Cl)cc1` (centres undefined), the activity change, negative = inhibition is -4.95%. The same measure, in the same setting: the figure for `Cc1nnc(SCC(=O)N2CCOCC2)[nH]c1=O` is -12.2%; for `CN(C)c1ccc(/C=N/N(Cc2ccccc2)c2ccccc2)cc1` it is -11.9%; for `CCOC(=O)c1sc(NC(=O)c2ccncc2)nc1C` it is -16.2%. Regarding `CCN(CC)c1ccc(C(=O)N/N=C(\C)c2cccc(OC)c2)cc1`, the activity change, negative = inhibition is -8.48%.

On to `O=C1CC(Sc2ncn[nH]2)C(=O)N1c1ccccc1` (centres undefined), for which the Potency is 12.6 µM (active). Take `Cc1cc(NS(=O)(=O)c2ccccc2)no1`: the activity change, negative = inhibition is -11.9%. Consider `Oc1c(Cl)cc(Cl)c(Cl)c1Cc1c(O)c(Cl)cc(Cl)c1Cl`, for which the Potency was 35.5 µM (active); the activity change, negative = inhibition is -15.8% and -6.53%.

As to `CN(CC(=O)NC1CCCCC1)S(=O)(=O)c1ccc(Br)s1`, the activity change, negative = inhibition was -1.92%. Regarding `COc1ccccc1N1CCN(C(=O)c2cc(-c3ccc(Br)cc3)on2)CC1`, the activity change, negative = inhibition is -29.1%. Consider `COc1ccccc1NC(=O)C1=C(C)NC2=C(C(=O)CCC2)C1c1ccc(C)o1` (centres undefined), for which the activity change, negative = inhibition is -4.54%. `COC(=O)/C(C#N)=C/c1occc1C`: the activity change, negative = inhibition was -10.9%. Still for that read-out and setting: the figure for `CC(=O)Nc1ccc(/C(C)=N/NC(=O)CN(c2ccccc2Br)S(C)(=O)=O)cc1` is -3.71%; for `O=C1/C(=C/c2ccc3c(c2)OCO3)CCC/C1=C\c1ccc2c(c1)OCO2` it is -8.26%. As to `Cc1nn(-c2ccccc2)c(C)c1NC(=O)CCl`, the activity change, negative = inhibition was -8.71%. For `COc1ccc(C(=O)COC(=O)c2ccc3ccccc3n2)cc1`, the activity change, negative = inhibition is -15.3%. As for `COC(=O)C1(C(C)=O)CC2=CC[C@H]3C(=O)N(c4ccccc4)C(=O)[C@H]3[C@@H]2Cc2ccccc2[C@@H]1C[N+](=O)[O-]` (some centres undefined), the activity change, negative = inhibition was -2.53% and -4.27%. Take `O=C(O)c1ccc(N=NN2CCOCC2)cc1`: the activity change, negative = inhibition was -13.6%.

For `O=C(OCC(=O)c1c[nH]c2ccccc12)c1cccc(O)c1`, the activity change, negative = inhibition is -8.39%. Regarding `CCn1c(Cc2cccs2)nnc1SCC(=O)c1ccc(C)cc1`, the Potency is 15.8 µM (active). Regarding `CSc1nc(-c2ccco2)nn1C(=O)CCc1ccccc1`, the activity change, negative = inhibition is -14%. `COCCOC(=O)c1c(C)oc2cc(Br)c(OCC(N)=O)cc12`: the activity change, negative = inhibition was -7.04%. For the compound `CC(=O)c1sc(N/N=C\c2ccc(C)cc2)nc1C`, the activity change, negative = inhibition is -20.1%. The same measure, in the same setting: for `N#Cc1ccc(N2Cc3ccccc3/C2=N/C(=O)Nc2ccc(Cl)cc2)cc1` the value was -24.3%. As for `CCc1ccc(C2C(C#N)=C(N)N(N(C)C)C3=C2C(=O)CCC3)s1` (centres undefined), the activity change, negative = inhibition was -10.8%. Turning to `CC(C)NC(=O)CSc1ccccc1C(=O)NCc1ccc2c(c1)OCO2`, the activity change, negative = inhibition is -1.41%. Turning to `Cc1ccc(-c2noc(-c3ccccc3C(=O)NCC3CCCO3)n2)cc1` (centres undefined), the activity change, negative = inhibition is -6.63%. As to `CCN1CN(Cc2ccccc2)CNC1=S`, the activity change, negative = inhibition is -9.5%. In the case of `Cc1ccc(-c2cc(=O)c3ccc(Cl)cc3[nH]2)cc1`, the activity change, negative = inhibition is -2.76%. With `O=C(CSc1ccc2nnc(-c3ccccc3)n2n1)N1CCCc2ccccc21`, the activity change, negative = inhibition is -22.3%.
